Assay results published in PubChem BioAssay (Tox21).
Results filed as inconclusive are left out. Active and inactive are the calls of the source. Unless noted, calls follow the shape of the full dose curve.

Columns and labels:
[1] = Nuclear factor erythroid 2-related factor 2/antioxidant responsive element (Nrf2/ARE) small molecule agonists: qHTS cell viability counter screen in human keratinocytes (AID 1919968; active = well fitted curve in the direction sought with a large enough effect in the repeat runs; an effect the other way counts as inactive or inconclusive; also: nearly all actives have a fitted effect of over 55% in size)
Outline: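 Cells of the KeratinoSens line were plated at 1,500 per well and left for 5 h before compound transfer from DMSO stocks. After a 23 h incubation (37 C, 5% CO2), CellTiter-Fluor was added. Signal was taken as fluorescence intensity 1 h later.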

[2] = Nuclear factor erythroid 2-related factor 2/antioxidant responsive element (Nrf2/ARE) small molecule agonists: luciferase reporter gene qHTS assay in human keratinocytes (AID 1919969); also: nearly all actives have a fitted effect of over 35% in size
[3] = target: Gonadotropin-releasing hormone receptor (Homo sapiens) (UniProt P30968); test: Human gonadotropin-releasing hormone receptor (GnRHR) small molecule agonists, calcium flux assay in GnRHR-HEK293 cells (AID 1920063); also: nearly all actives have a fitted effect of over 35% in size
Gonadotropin-releasing hormone receptor (Homo sapiens), sequence (P30968 whole entry, looked up): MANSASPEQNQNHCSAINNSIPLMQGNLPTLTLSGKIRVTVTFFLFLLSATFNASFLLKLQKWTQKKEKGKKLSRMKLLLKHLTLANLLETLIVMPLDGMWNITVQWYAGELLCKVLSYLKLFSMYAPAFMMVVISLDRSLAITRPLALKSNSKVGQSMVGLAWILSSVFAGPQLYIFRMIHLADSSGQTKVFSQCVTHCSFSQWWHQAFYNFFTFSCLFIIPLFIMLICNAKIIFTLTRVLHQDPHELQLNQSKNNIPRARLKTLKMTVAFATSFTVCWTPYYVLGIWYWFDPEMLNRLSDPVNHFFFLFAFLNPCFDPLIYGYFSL
Outline: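 Compounds dissolved in DMSO are pin-transferred onto dye-loaded GnRHR-HEK293 cells, which were seeded 18 h before at 37 C/5% CO2. Calcium signal is read as fluorescence intensity at 1 s intervals for 3 min.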

[4] = target: KiSS-1 receptor (Homo sapiens) (UniProt Q969F8); test: Human kisspeptin (KISS1R) small molecule agonists, calcium flux assay in KISS1R-HEK293 cells (AID 1920064; active = well fitted curve in the direction sought with a large enough effect in the repeat runs; an effect the other way counts as inactive or inconclusive)
KiSS-1 receptor (Homo sapiens), sequence (Q969F8 whole entry, looked up): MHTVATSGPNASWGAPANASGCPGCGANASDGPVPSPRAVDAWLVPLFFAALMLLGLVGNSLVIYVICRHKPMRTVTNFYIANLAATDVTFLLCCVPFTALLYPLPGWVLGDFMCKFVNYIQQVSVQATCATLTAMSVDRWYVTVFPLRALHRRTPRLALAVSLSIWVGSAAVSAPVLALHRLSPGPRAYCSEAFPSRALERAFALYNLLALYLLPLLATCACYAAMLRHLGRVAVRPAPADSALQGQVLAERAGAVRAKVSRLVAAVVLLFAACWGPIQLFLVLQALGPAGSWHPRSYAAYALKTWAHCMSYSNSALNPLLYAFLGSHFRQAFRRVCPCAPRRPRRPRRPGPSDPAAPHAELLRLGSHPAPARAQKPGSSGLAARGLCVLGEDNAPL
Outline: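 Cell line: HEK293, stable human KISS1R. Dye loading 1 h at 37 C after 18 h culture. Read: kinetic fluorescence, 480/540 nm, 3 min at 1 s intervals.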

[5] = G protein-coupled receptor (GPCR) small molecule agonists, calcium flux assay: HEK293 wild type cell line counter screen (AID 1920065)
Outline: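 Tox21 10K compounds, 15 concentrations each in triplicate, pin-transferred in DMSO onto dye-loaded cells; kinetic read at 480/540 nm for 3 min, 1 s intervals.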

[6] = p53 small molecule agonists, cell-based qHTS assay with human liver microsomes (AID 1963577);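 also: p53 response element beta-lactamase reporter cells with liver microsomes plus NADPH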
Outline: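 Steps: plate p53RE-bla cells, incubate 5 h at 37 C; add compound in DMSO; add microsomes (0.5 mg/mL final) and NADPH (0.5 mg/mL final); incubate 16 h at 37 C; add LiveBLAzer, 2 h RT; read fluorescence.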

[7] = p53 small molecule agonists, cell-based qHTS assay with rat liver microsomes (AID 1963578)
Outline: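 Metabolic activation is supplied by rat liver microsomes with NADPH (each 0.5 mg/mL final). p53RE-bla cells incubate with compound 16 h at 37 C; reporter activity is measured by LiveBLAzer fluorescence.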

[8] = p53 small molecule agonists, cell-based qHTS assay with human liver microsomes: qHTS cell viability counter screen (AID 1963579); also: nearly all actives have a fitted effect of over 45% in size
Outline: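 After the 460/530 nm beta-lactamase read, CellTiter-Glo was added to the same wells and luminescence measured after 30 min at room temperature, giving viability of p53RE-bla cells treated 16 h with compounds plus microsomes and NADPH.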

[9] = p53 small molecule agonists, cell-based qHTS assay with rat liver microsomes: qHTS cell viability counter screen (AID 1963580); also: nearly all actives have a fitted effect of over 45% in size
Outline: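 Counter screen for cytotoxicity under metabolic activation: rat liver microsomes and NADPH, 0.5 mg/mL final each, added with compounds to p53RE-bla HCT-116 cells; 16 h at 37 C, then ATP luminescence read.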

[10] = p53 small molecule agonists, cell-based qHTS assay: qHTS cell viability counter screen (AID 1963581); also: nearly all actives have a fitted effect of over 45% in size
Outline: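 ATP content measured by luminescence in HCT-116 p53RE-bla cells treated 16 h at 37 C, same wells as the reporter screen.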

[11] = p53 small molecule agonists, cell-based qHTS assay (AID 1963582; active = well fitted activation curve with a large enough effect in the signal ratio in the repeat runs, not every such curve was filed as active; the % refers to the signal ratio)
Outline: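 16 h compound exposure (37 C) of p53 response element–bla cells, preceded by 5 h recovery at 37 C/5% CO2; read-out via LiveBLAzer B/G FRET substrate, 2 h RT, fluorescence intensity.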

[12] = target: Muscarinic acetylcholine receptor M1 (Homo sapiens) (UniProt P11229); test: Cholinergic receptor muscarinic 1 (CHRM1) small molecule antagonists, cell-based qHTS assay (AID 1963588); also: nearly all actives have a fitted effect of over 40% in size
Muscarinic acetylcholine receptor M1 (Homo sapiens), sequence (P11229 whole entry, looked up): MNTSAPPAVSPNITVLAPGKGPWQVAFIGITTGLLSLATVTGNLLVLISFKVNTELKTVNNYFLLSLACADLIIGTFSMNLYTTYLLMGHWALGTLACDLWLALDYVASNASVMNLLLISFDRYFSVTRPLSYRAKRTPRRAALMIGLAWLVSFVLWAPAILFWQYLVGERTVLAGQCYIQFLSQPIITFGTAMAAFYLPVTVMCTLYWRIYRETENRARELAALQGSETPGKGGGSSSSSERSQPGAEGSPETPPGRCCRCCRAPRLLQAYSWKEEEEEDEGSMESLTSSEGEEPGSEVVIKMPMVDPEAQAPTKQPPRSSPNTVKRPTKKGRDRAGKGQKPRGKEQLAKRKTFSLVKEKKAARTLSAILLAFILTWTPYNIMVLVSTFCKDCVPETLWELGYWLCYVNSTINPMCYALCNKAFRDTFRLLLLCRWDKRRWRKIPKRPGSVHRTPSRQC
Outline: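 Compounds were tested at 15 concentrations in three independent runs. Dye-loaded CHRM1-CHO cells were exposed 5 min at room temperature before stimulation by acetylcholine added at 50nM. Intracellular calcium was read kinetically on FDSS for 3 min.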

[13] = target: Muscarinic acetylcholine receptor M1 (Homo sapiens) (UniProt P11229); test: Cholinergic receptor muscarinic 1 (CHRM1) small molecule agonists, cell-based qHTS assay (AID 1963589); also: nearly all actives have a fitted effect of over 35% in size
Outline: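 Homogeneous fluorescence calcium flux, agonist mode. Human M1-expressing CHO cells; compound dosed at 15 concentrations, three independent runs; signal sampled every 1 sec.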

[14] = cAMP Responsive Elements (CRE) small molecule agonists, cell-based qHTS assay (AID 1963590)
Outline: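 HEK 293T cells stably bearing CRE-bla were plated at 2,000 cells per well and rested 18 h. Compounds, positive controls or DMSO were added for 3 h at 37 C. LiveBLAzer B/G substrate was then loaded for 2 h at room temperature.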

[15] = target: Beta-2 adrenergic receptor (Homo sapiens) (UniProt P07550); test: Adrenergic beta2 receptor (ADRB2) small molecule antagonists, cell-based qHTS assay (AID 1963592); also: series mostly up to about 92 µM; nearly all actives have a fitted effect of over 50% in size
Beta-2 adrenergic receptor (Homo sapiens), sequence (P07550 whole entry, looked up): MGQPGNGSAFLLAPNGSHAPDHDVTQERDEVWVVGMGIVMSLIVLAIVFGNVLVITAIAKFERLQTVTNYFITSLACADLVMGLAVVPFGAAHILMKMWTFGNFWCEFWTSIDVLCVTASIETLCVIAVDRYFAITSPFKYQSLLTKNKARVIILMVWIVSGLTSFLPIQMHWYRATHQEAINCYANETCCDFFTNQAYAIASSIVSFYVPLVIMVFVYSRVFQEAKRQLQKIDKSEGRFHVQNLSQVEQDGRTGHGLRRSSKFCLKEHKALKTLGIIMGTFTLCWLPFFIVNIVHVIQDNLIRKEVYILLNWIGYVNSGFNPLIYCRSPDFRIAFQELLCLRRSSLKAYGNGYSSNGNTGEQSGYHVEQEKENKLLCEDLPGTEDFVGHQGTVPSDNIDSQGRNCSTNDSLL
Outline: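 Assay format: CHO-ADRB2 cells, 18-20hr seeding at 37C/5% CO2, then compound plus 1nM isoproterenol agonist mix for 0.5hr RT. Homogeneous time-resolved fluorescence cAMP detection after 1hr, expressed as 665/615 nm ratio.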

[16] = target: Beta-2 adrenergic receptor (Homo sapiens) (UniProt P07550); test: Adrenergic beta2 receptor (ADRB2) small molecule agonists, cell-based qHTS assay (AID 1963593);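 also: CHO cells stably overexpressing human ADRB2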
Outline: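 CHO cells stably over-expressing ADRB2 were plated overnight at 37C, then dosed with compounds plus a stimulation mix containing 100uM IBMX and 25uM Ro-20-1724 for 0.5hr at room temperature. cAMP was measured by HTRF competition, 1hr.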

[17] = target: D(2) dopamine receptor (Homo sapiens) (UniProt P14416); test: Dopamine D2 receptor (DRD2) small molecule agonists, cell-based qHTS assay (AID 1963594); also: nearly all actives have a fitted effect of over 35% in size
D(2) dopamine receptor (Homo sapiens), sequence (P14416 whole entry, looked up): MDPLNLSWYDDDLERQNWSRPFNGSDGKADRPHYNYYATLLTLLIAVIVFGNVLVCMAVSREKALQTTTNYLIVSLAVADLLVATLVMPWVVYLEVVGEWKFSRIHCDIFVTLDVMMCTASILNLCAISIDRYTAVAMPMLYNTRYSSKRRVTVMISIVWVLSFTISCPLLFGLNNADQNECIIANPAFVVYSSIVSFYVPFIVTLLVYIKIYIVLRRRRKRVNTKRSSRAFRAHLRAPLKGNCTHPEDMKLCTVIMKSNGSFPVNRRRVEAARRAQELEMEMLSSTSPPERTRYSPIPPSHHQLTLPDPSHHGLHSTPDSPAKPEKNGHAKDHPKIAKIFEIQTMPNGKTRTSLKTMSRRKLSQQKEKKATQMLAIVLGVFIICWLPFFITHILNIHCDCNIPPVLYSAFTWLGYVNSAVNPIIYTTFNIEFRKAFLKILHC
Outline: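 HEK293 cells stably expressing DRD2 were cultured 24 h at 37 C, then given Ro20-1724 (0.1 mM final) and compounds for 10 min at room temperature. NKH477 (200nM) was then added for 30 min. cAMP was read by HTRF.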

[18] = target: 5-hydroxytryptamine receptor 2A (Homo sapiens) (UniProt P28223); test: 5-hydroxytryptamine receptor 2A (HTR2A) small molecule agonists, cell-based qHTS assay (AID 1963587); also: nearly all actives have a fitted effect of over 30% in size
5-hydroxytryptamine receptor 2A (Homo sapiens), sequence (P28223 whole entry, looked up): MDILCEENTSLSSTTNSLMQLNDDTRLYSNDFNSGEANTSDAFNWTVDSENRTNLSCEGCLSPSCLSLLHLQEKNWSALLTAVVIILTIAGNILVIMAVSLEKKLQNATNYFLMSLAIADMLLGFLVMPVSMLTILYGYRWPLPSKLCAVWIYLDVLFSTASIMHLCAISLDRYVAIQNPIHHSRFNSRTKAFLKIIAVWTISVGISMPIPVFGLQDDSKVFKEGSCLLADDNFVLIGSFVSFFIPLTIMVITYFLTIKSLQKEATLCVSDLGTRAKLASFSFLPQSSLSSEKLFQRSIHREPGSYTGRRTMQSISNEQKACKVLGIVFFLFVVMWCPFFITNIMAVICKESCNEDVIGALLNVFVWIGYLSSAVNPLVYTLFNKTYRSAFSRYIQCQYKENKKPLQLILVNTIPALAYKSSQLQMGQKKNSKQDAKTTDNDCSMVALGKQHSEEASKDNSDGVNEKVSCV
Outline: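 HTR2A-CHO cells, plated 18 h at 37 C/5% CO2, dye-loaded 1 h at 37 C; compounds in DMSO added by pin tool (agonist mode). Intracellular calcium flux read as kinetic fluorescence on FDSS over 2 min at 1 s intervals.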

[19] = cAMP Responsive Elements (CRE) small molecule antagonists, cell-based qHTS assay (AID 1963591; active = well fitted inhibition curve with a large enough effect in the signal ratio in the repeat runs, not every such curve was filed as active; the % refers to the signal ratio)
Outline: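 First, CRE-bla HEK293T cells settled 18 h at 37 C. Next, compound and 0.25 uM final NKH477 were applied for 3 h. Last, LiveBLAzer B/G substrate was loaded for 2 h at room temperature.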

[20] = target: D(2) dopamine receptor (Homo sapiens) (UniProt P14416); test: Dopamine D2 receptor (DRD2) small molecule antagonists, cell-based qHTS assay (AID 1963595; active = well fitted inhibition curve with a large enough effect in the signal ratio in the repeat runs, with a control signal flat; the % refers to the signal ratio)
Outline: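 In this cell-based antagonist screen, compounds act for 10 min at room temperature before a 30 min challenge with 12 nM quinpirole and 200 nM NKH477. cAMP is quantified by HTRF competition in DRD2-HEK293 cells containing 0.1 mM Ro20-1724.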

Measured: Potency

O[C@@H]1CO[C@H]2[C@@H]1OC[C@@H]2O
inactive: [1] | [2] | [3] | [4] | [5] | [6] | [7] | [8] | [9] | [10] | [11] | [12] | [13] | [14] | [15] | [16] | [17]

Nc1c2c(nc3c1CCC3)CCCC2
inactive: [1] | [2] | [3] | [4] | [5] | [6] | [7] | [8] | [9] | [10] | [11] | [18] | [12] | [14] | [19] | [16] | [17] | [20]

COc1cc2c(cc1OC)-c1cc3ccc(OC)c(OC)c3c[n+]1CC2
inactive: [1] | [2] | [3] | [4] | [5] | [6] | [7] | [8] | [9] | [10] | [11] | [18] | [12] | [13] | [19]

CNS(=O)(=O)CCc1ccc2[nH]cc(C3CCN(C)CC3)c2c1
inactive: [1] | [2] | [3] | [4] | [5] | [6] | [7] | [8] | [9] | [10] | [11] | [18] | [13] | [14] | [19] | [17] | [20]

COC(=O)CCCCCCCCC(=O)OC
inactive: [1] | [2] | [3] | [4] | [5] | [6] | [7] | [8] | [9] | [10] | [11] | [18] | [12] | [13] | [19] | [15] | [16] | [20]

CC(=O)[C@H]1CC[C@H]2[C@@H]3C[C@H](C)C4=CC(=O)CC[C@]4(C)[C@H]3[C@@H](O)C[C@]12C
inactive: [1] | [2] | [3] | [4] | [5] | [6] | [7] | [8] | [9] | [10] | [11] | [18] | [13] | [14] | [15] | [16] | [20]

COc1cc(C(=O)OC(COCCC(C)C)CN2CCOCC2)cc(OC)c1OC (stereo unspecified)
inactive: [1] | [2] | [3] | [4] | [5] | [6] | [7] | [8] | [9] | [10] | [11] | [18] | [12] | [13] | [17] | [20]

C=CC(C)(CCC=C(C)C)OC(=O)C(C)C (stereo unspecified)
inactive: [1] | [2] | [3] | [4] | [5] | [6] | [7] | [8] | [9] | [10] | [11] | [12] | [13] | [14] | [19] | [15] | [17] | [20]
